Source: PubChem BioAssay (NCATS)
Where “and” joins values, the source holds several entries; their conditions need not be identical. Equal entries are not always repeated. Records with an inconclusive call do not appear. Entries that show only a call come without a potency. Some structures have more than one record in an assay (separate samples or runs), and their calls can disagree. Calls of active or inactive are those of the source. Calls come from the whole dose curve; as a rule, active = well fitted curve in the direction sought with a large enough effect; inconclusive = small, poorly fitted or top-dose-only effect, or another doubt; inactive = no such curve, though single readings can be large; an effect the other way counts as inactive or inconclusive.

Assays:
TAB165 = assay: qHTS profiling for inhibitors of Plasmodium falciparum proliferation (AID 504749); note: nearly all actives have a fitted effect of over 60% in size; conditions: P. falciparum in erythrocytes, SYBR Green DNA, 72 h; series mostly up to 28.7 µM
In short: (§1)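 Infected RBCs, 0.3% parasitemia/2.5% Hct final; cpd 72 h, 37 C, 5% CO2; lysis buffer with saponin/triton/SYBR Green I, o/n RT dark; FI 485/535; norm. to artemisinin (0.29 uM) and DMSO.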

W2 = assay: as above; conditions: P. falciparum in erythrocytes, SYBR Green DNA, 72 h; series mostly up to 28.7 µM
In short: as §1

CRL-7250 = normal cell line; assay: Cytotoxic Profiling of Annotated Libraries Using Quantitative High-Throughput Screening (AID 1296008); conditions: Five cell lines viability, CellTiter-Glo ATP luminescence, 48-72 h; max response: stronger effect = lower value; note: nearly all actives have a fitted effect of over 60% in size; note: potency is the fitted concentration of half-maximal effect
In short: (§2)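 Cytotoxicity was measured as CellTiter-Glo ATP luminescence, read after 10 min at room temperature. Compound treatment of the cells lasted 48 or 72 hr at 37 degrees Celsius in a qHTS format.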

HEK293 = assay: as above; conditions: Five cell lines viability, CellTiter-Glo ATP luminescence, 48-72 h; max response: stronger effect = lower value
In short: as §2

HaCat [1] = assay: as above; conditions: Five cell lines viability, CellTiter-Glo ATP luminescence, 48-72 h; max response: stronger effect = lower value
In short: as §2

KB-3-1 = assay: as above; conditions: Five cell lines viability, CellTiter-Glo ATP luminescence, 48-72 h; max response: stronger effect = lower value
In short: as §2

NIH3T3 [2] = assay: as above; conditions: Five cell lines viability, CellTiter-Glo ATP luminescence, 48-72 h; max response: stronger effect = lower value
In short: as §2

MKL-2 = assay: qHTS assay to identify novel small-molecules to repurpose for Merkel cell carcinoma treatment (AID 1296009); conditions: MCC and control cell lines, CellTiter-Glo viability, 72 h; series mostly up to 46 µM; note: nearly all actives have a fitted effect of over 60% in size; note: potency is the fitted concentration of half-maximal effect
In short: (§3)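 72 hr, 37 degree celsius; NPC 8-pt / MIPE 11-pt dose response; compound pinned in DMSO; CellTiter-Glo, 10 min RT, luminescence; normalized to no-cell and DMSO controls.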

Es-2 = assay: Primary qHTS to identify gynecologic anti-cancer compounds using libraries of approved drugs and bioactive compounds (AID 1345084); conditions: Gynecologic cancer cell panel viability, ATPlite luminescence, 48 h; series mostly up to 57.5 µM; note: nearly all actives have a fitted effect of over 55% in size; note: potency is the fitted concentration of half-maximal effect
In short: (§4)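 In this quantitative HTS, cell killing is estimated from loss of ATP-dependent luciferase light. Cells see five compound concentrations over a 48 h exposure.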

MCC-13 = assay: qHTS assay to identify novel small-molecules to repurpose for Merkel cell carcinoma treatment (AID 1296009); conditions: MCC and control cell lines, CellTiter-Glo viability, 72 h; series mostly up to 46 µM; note: nearly all actives have a fitted effect of over 60% in size; note: potency is the fitted concentration of half-maximal effect
In short: as §3

MCC-26 = assay: as above; conditions: MCC and control cell lines, CellTiter-Glo viability, 72 h; series mostly up to 46 µM
In short: as §3

MKL-1 = assay: as above; conditions: MCC and control cell lines, CellTiter-Glo viability, 72 h; series mostly up to 46 µM
In short: as §3

NIH3T3 [3] = assay: as above; conditions: MCC and control cell lines, CellTiter-Glo viability, 72 h; at 44.8 µM (top of the series) unless noted
In short: as §3

UISO = assay: as above; conditions: MCC and control cell lines, CellTiter-Glo viability, 72 h; series mostly up to 46 µM
In short: as §3

WaGa = assay: as above; conditions: MCC and control cell lines, CellTiter-Glo viability, 72 h; series mostly up to 46 µM
In short: as §3

C33A = assay: Primary qHTS to identify gynecologic anti-cancer compounds using libraries of approved drugs and bioactive compounds (AID 1345084); conditions: Gynecologic cancer cell panel viability, ATPlite luminescence, 48 h; series mostly up to 57.5 µM; note: nearly all actives have a fitted effect of over 55% in size; note: potency is the fitted concentration of half-maximal effect
In short: as §4

CAOV3 = assay: as above; conditions: Gynecologic cancer cell panel viability, ATPlite luminescence, 48 h; series mostly up to 57.5 µM
In short: as §4

CASKI = assay: as above; conditions: Gynecologic cancer cell panel viability, ATPlite luminescence, 48 h; series mostly up to 57.5 µM
In short: as §4

HACAT [4] = assay: qHTS assay to identify novel small-molecules to repurpose for Merkel cell carcinoma treatment (AID 1296009); conditions: MCC and control cell lines, CellTiter-Glo viability, 72 h; at 44.8 µM (top of the series) unless noted; note: nearly all actives have a fitted effect of over 60% in size; note: potency is the fitted concentration of half-maximal effect
In short: as §3

HEK293T = assay: as above; conditions: MCC and control cell lines, CellTiter-Glo viability, 72 h; at 44.8 µM (top of the series) unless noted
In short: as §3

COC(=O)Nc1nc2ccc(Sc3ccccc3)cc2[nH]1
Potency (TAB165): inactive | Potency (W2): inactive | Potency (CRL-7250): 2.37 µM (active) | Potency (HEK293): 473 nM (active) and 1.32 µM (active) | max response (HaCat [1]): -7.21% (inactive) | Potency (KB-3-1): 1.66 µM (active) | Potency (NIH3T3 [2]): 668 nM (active) | Potency (MKL-2): 3.32 µM (active) | Potency (Es-2): 2.82 µM (active)

COC(c1ccccc1)(c1ccccc1)[C@H](Oc1nc(C)cc(C)n1)C(=O)O
outcome (CRL-7250): inactive | max response (HEK293): -24.1% (inactive) and 3.62% (inactive) | max response (HaCat [1]): -18.5% (inactive) and -6.09% (inactive) | max response (KB-3-1): 0.37% (inactive) | outcome (KB-3-1): inactive | max response (NIH3T3 [2]): -19.9% (inactive) | outcome (NIH3T3 [2]): inactive | Potency (MCC-13): inactive | Potency (MCC-26): inactive | Potency (MKL-1): inactive | Potency (MKL-2): inactive | outcome (NIH3T3 [3]): inactive | Potency (UISO): inactive | Potency (WaGa): inactive | Potency (C33A): inactive | Potency (CAOV3): inactive | Potency (CASKI): inactive | Potency (Es-2): inactive

COc1cc2ncnc(Nc3cccc(Cl)c3)c2cc1OC
Potency (CRL-7250): 0.187 µM (active) | Potency (HEK293): 372 nM (active) | Potency (HaCat [1]): 16.6 nM (active) and 1.46 µM (active) | Potency (KB-3-1): 16.6 µM (active) | Potency (NIH3T3 [2]): 2090 nM (active) | max response (NIH3T3 [2]): -25% (inactive) | Potency (MCC-13): inactive | Potency (MCC-26): inactive | Potency (MKL-1): inactive | Potency (MKL-2): inactive | Potency (C33A): inactive | Potency (CASKI): inactive | Potency (Es-2): inactive

COc1c(N2CCNC(C)C2)c(F)cc2c(=O)c(C(=O)O)cn(C3CC3)c12 (stereo unspecified)
Potency (TAB165): inactive | Potency (W2): inactive | max response (CRL-7250): -3.69% (inactive) | max response (HEK293): -24.5% (inactive) | outcome (HaCat [1]): inactive | max response (KB-3-1): 0.558% (inactive) | outcome (KB-3-1): inactive | max response (NIH3T3 [2]): -3.19% (inactive) | outcome (NIH3T3 [2]): inactive | outcome (HACAT [4]): inactive | Potency (MCC-13): inactive | Potency (MCC-26): inactive | Potency (MKL-1): inactive | Potency (MKL-2): inactive | outcome (NIH3T3 [3]): inactive | Potency (UISO): inactive | Potency (WaGa): inactive | Potency (C33A): inactive | Potency (CAOV3): inactive | Potency (CASKI): inactive | Potency (Es-2): inactive

OC(Cn1cncn1)(Cn1cncn1)c1ccc(F)cc1F
Potency (TAB165): inactive | Potency (W2): inactive | max response (CRL-7250): 2.49% (inactive) and -1.86% (inactive) | max response (HEK293): -0.0788% (inactive) and -5.53% (inactive) | max response (HaCat [1]): -29.4% (inactive) | outcome (HaCat [1]): inactive | max response (KB-3-1): -2.5% (inactive) and 5.59% (inactive) | max response (NIH3T3 [2]): -0.561% (inactive) and -16.4% (inactive) | outcome (HACAT [4]): inactive | Potency (MCC-13): inactive | Potency (MKL-1): inactive | Potency (MKL-2): inactive | Potency (UISO): inactive | Potency (WaGa): inactive | Potency (C33A): inactive | Potency (CAOV3): inactive | Potency (CASKI): inactive | Potency (Es-2): inactive

Nc1nc(N)nc(-c2cc(Cl)ccc2Cl)n1
Potency (TAB165): inactive | Potency (W2): inactive | max response (CRL-7250): -4.29% (inactive) and -4.54% (inactive) | max response (HEK293): -8.28% (inactive) and -2.53% (inactive) | max response (HaCat [1]): -21.1% (inactive) and 4.26% (inactive) | max response (KB-3-1): -7.71% (inactive) | max response (NIH3T3 [2]): -1.04% (inactive) and -13.6% (inactive) | Potency (MCC-13): inactive | Potency (MKL-1): inactive | Potency (MKL-2): inactive | Potency (UISO): inactive | Potency (WaGa): inactive | Potency (C33A): inactive | Potency (CAOV3): inactive | Potency (CASKI): inactive | Potency (Es-2): inactive

CCCc1cc(C(N)=S)ccn1
Potency (TAB165): inactive | Potency (W2): inactive | outcome (CRL-7250): inactive | max response (HEK293): -0.75% (inactive) and -9.47% (inactive) | max response (HaCat [1]): 0.608% (inactive) | outcome (HaCat [1]): inactive | max response (KB-3-1): -1.25% (inactive) and 6.29% (inactive) | max response (NIH3T3 [2]): -7.14% (inactive) and -4.81% (inactive) | outcome (HACAT [4]): inactive | Potency (MCC-13): inactive | Potency (MCC-26): inactive | Potency (MKL-1): inactive | Potency (MKL-2): inactive | Potency (UISO): inactive | Potency (WaGa): inactive | Potency (C33A): inactive | Potency (CAOV3): inactive | Potency (CASKI): inactive | Potency (Es-2): inactive

O=C(O)C1CCCN(CCC=C(c2ccccc2)c2ccccc2)C1 (stereo unspecified)
outcome (CRL-7250): inactive | max response (HEK293): 3.73% (inactive) | max response (HaCat [1]): -1.89% (inactive) | max response (KB-3-1): 5.05% (inactive) | max response (NIH3T3 [2]): 3.07% (inactive) | Potency (MCC-13): inactive | Potency (MCC-26): inactive | Potency (MKL-1): inactive | Potency (MKL-2): inactive | Potency (UISO): inactive | Potency (WaGa): inactive

COc1nc(N)nc2c1ncn2[C@@H]1O[C@H](CO)[C@@H](O)[C@@H]1O
Potency (TAB165): inactive | Potency (W2): inactive | max response (CRL-7250): -2.22% (inactive) and 4.78% (inactive) | outcome (HEK293): inactive | outcome (HaCat [1]): inactive | outcome (KB-3-1): inactive | max response (NIH3T3 [2]): -9.88% (inactive) and 4.97% (inactive) | outcome (HACAT [4]): inactive | outcome (HEK293T): inactive | Potency (MCC-13): inactive | Potency (MCC-26): inactive | Potency (MKL-1): inactive | Potency (MKL-2): inactive | Potency (UISO): inactive | Potency (WaGa): inactive and 18.7 µM (active) | Potency (C33A): inactive | Potency (CAOV3): inactive | Potency (CASKI): inactive | Potency (Es-2): inactive

CC(C)C[C@H](NC(=O)[C@H](CCc1ccccc1)NC(=O)CN1CCOCC1)C(=O)N[C@@H](Cc1ccccc1)C(=O)N[C@@H](CC(C)C)C(=O)[C@@]1(C)CO1
Potency (CRL-7250): 211 nM (active) and 209 nM (active) | Potency (HEK293): 37.6 nM (active) and 23.5 nM (active) | Potency (HaCat [1]): 332 nM (active) | Potency (KB-3-1): 1.84 µM (active) and 132 nM (active) | Potency (NIH3T3 [2]): 299 nM (active) and 235 nM (active) | Potency (MCC-13): 84.1 nM (active) and 418 nM (active) | Potency (MKL-1): 5.3 nM (active) and 37.2 nM (active) | Potency (MKL-2): 1.1 nM (active) and 14.8 nM (active) | Potency (UISO): 18.8 nM (active) and 59 nM (active) | Potency (WaGa): 4.7 nM (active) and 29.6 nM (active) | Potency (C33A): 0.316 µM (active) | Potency (CASKI): 0.316 µM (active) | Potency (Es-2): 0.316 µM (active)

CN(C)CCc1c[nH]c2ccc(CS(=O)(=O)N3CCCC3)cc12
Potency (TAB165): inactive | Potency (W2): inactive | max response (CRL-7250): -0.155% (inactive) and 1.13% (inactive) | max response (HEK293): -11.2% (inactive) and 1.86% (inactive) | max response (HaCat [1]): -24.1% (inactive) | outcome (HaCat [1]): inactive | max response (KB-3-1): 10.6% (inactive) and 7.32% (inactive) | max response (NIH3T3 [2]): -1.45% (inactive) and -5.53% (inactive) | outcome (HACAT [4]): inactive | Potency (MCC-13): inactive | Potency (MCC-26): inactive | Potency (MKL-1): inactive | Potency (MKL-2): inactive | Potency (UISO): inactive | Potency (WaGa): inactive | Potency (C33A): inactive | Potency (CAOV3): inactive | Potency (CASKI): inactive | Potency (Es-2): inactive
